Results published in the supplement of paper PMC8728848.
This is one part of a sample in which the strongest signals are shown more often than they occur.

How the values were obtained:
Assay in all cases: glycan array binding signal (z-score within array); higher = stronger binding
Conditions in all cases: glycan notation: IUPAC condensed, linker removed
[1] = biological target: Fuc(a1-2)Gal(b1-3)GlcNAc
Summary of the method: (§1)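 The Consortium for Functional Glycomics database supplied 3228 glycan arrays, of which those lacking an available protein sequence were dropped. The binding signal, a within-array Z-score, was averaged across arrays of the same protein sequence and across linkers. Negative scores can be read as non-binding.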

[2] = biological target: Fuc(a1-2)Gal(b1-3)GlcNAc(b1-3)Gal(b1-4)Glc
Summary of the method: as §1

[3] = biological target: Fuc(a1-2)[GalNAc(a1-3)]Gal(b1-4)GlcNAc(b1-3)Gal(b1-4)GlcNAc
Summary of the method: as §1

[4] = biological target: Fuc(a1-3)GlcNAc
Summary of the method: as §1

[5] = biological target: Fuc(a1-3)[Gal3S(b1-4)]GlcNAc6S
Summary of the method: as §1

[6] = biological target: Fuc(b1-3)GlcNAc
Summary of the method: as §1

[7] = biological target: Gal(b1-3)[Fuc(a1-4)]GlcNAc(b1-3)Gal(b1-3)[Fuc(a1-4)]GlcNAc
Summary of the method: as §1

[8] = biological target: Gal(b1-3)[Fuc(a1-4)]GlcNAc(b1-3)Gal(b1-4)[Fuc(a1-3)]GlcNAc
Summary of the method: as §1

[9] = biological target: Gal(b1-4)GlcNAc(b1-2)Man(a1-6)[GlcNAc(b1-2)Man(a1-3)]Man(b1-4)GlcNAc(b1-4)GlcNAc
Summary of the method: as §1

[10] = biological target: Gal3S(b1-4)[Fuc(a1-3)]Glc6S
Summary of the method: as §1

[11] = biological target: Gal3S4S(b1-4)GlcNAc
Summary of the method: as §1

[12] = biological target: Gal3S6S(b1-4)GlcNAc6S
Summary of the method: as §1

[13] = biological target: Gal4S(b1-4)GlcNAc
Summary of the method: as §1

[14] = biological target: GlcNAc(a1-4)Gal(b1-4)GlcNAc(b1-3)Gal(b1-4)Glc
Summary of the method: as §1

[15] = biological target: GlcNAc(a1-4)Gal(b1-4)GlcNAc(b1-3)Gal(b1-4)[Fuc(a1-3)]GlcNAc(b1-3)Gal(b1-4)[Fuc(a1-3)]GlcNAc
Summary of the method: as §1

[16] = biological target: GlcNAc(b1-2)Man(a1-3)[GlcNAc(b1-2)Man(a1-6)]Man(b1-4)GlcNAc(b1-4)[Fuc(a1-6)]GlcNAc
Summary of the method: as §1

[17] = biological target: GlcNAc(b1-4)GlcNAc(b1-4)GlcNAc(b1-4)GlcNAc(b1-4)GlcNAc(b1-4)GlcNAc
Summary of the method: as §1

[18] = biological target: Kdn(a2-3)Gal(b1-3)GlcNAc
Summary of the method: as §1

[19] = biological target: Man(a1-2)Man(a1-3)[Man(a1-2)Man(a1-6)]Man
Summary of the method: as §1

[20] = biological target: Man(a1-2)Man(a1-3)[Man(a1-2)Man(a1-6)]Man(a1-6)[Man(a1-2)Man(a1-2)Man(a1-3)]Man(b1-4)GlcNAc(b1-4)GlcNAc
Summary of the method: as §1

[21] = biological target: Neu5Ac(a2-3)Gal(b1-3)GalNAc(b1-3)Gal(a1-4)Gal(b1-4)Glc
Summary of the method: as §1

[22] = biological target: Neu5Ac(a2-3)Gal(b1-4)GlcNAc
Summary of the method: as §1

[23] = biological target: Neu5Ac(a2-3)Gal(b1-4)[Fuc(a1-3)]GlcNAc(b1-6)[Gal(b1-3)]GalNAc
Summary of the method: as §1

[24] = biological target: Neu5Ac(a2-3)[GalNAc(b1-4)]Gal(b1-4)Glc
Summary of the method: as §1

[25] = biological target: Neu5Ac(a2-3)[GalNAc(b1-4)]Gal(b1-4)GlcNAc(b1-3)GalNAc
Summary of the method: as §1

[26] = biological target: Neu5Ac(b2-6)GalNAc
Summary of the method: as §1

B1: MIC2 (Toxoplasma gondii), S8F9G8 (protein)
chain: MRLQREAVFGLMFACGMWMWPSEVAGGGWSIVDALRKRYDTSRGGDANGVDTSGVEDVIQSESAIGAAEGCTNQLDICFLIDSSGSIGIQNFRLVKQFLHTFLMVLPIGPEEVNNAVVTYSTDVHLQWDLQSPNAVDKQLAAHAVLDMPYKKGSTNTSDGLKACKQILFTGSRPGREHVPKLVIGMTDGESDSDFRTVRAAKEIRELGGIVTVLAVGHYVKHSECRSMCGCSGTSDDDSPCPLYLRADWGQLATAIKPMLKEVCKTLPQDAICSDWSAWSPCSVSCGDGSQIRTRTEVSAPQPGTPTCPDCPAPMGRTCVEQGGLEEIRECSAGVCAVDAGCGVWGEWSAWSASCGNATRKRERTRYNDPPPQGAGRRCENQDPPVLQEQTEEATLAPCITIPPTPPEWAAWSDCTVTCGGGNRHRVRNALPPGLGSQNGESDESLVSKLWPGTDLRQEEACNTSPCPINATCGQFEEWSTCSVSCGGGLKTRSRNPWNEDQQHGGLSCEQQHPGGRTETITCNPQACPVDERPGEWAEWGECSVTCGDGVRERRRGKSLVEAKFGGRTIDQQNEALPEDLKIKNVEYEPCSYPACGASCTYVWSDWNKCVCPMGYQARHAAVKFDYRNKPCDLPTFETKACSCGETNPVPSEGTTPGAPGATGPEQPNQRPLPEGSDENETPTNEEGEQSKKESGSGIAGAIAGGVIGGLILLGAAGGASYHYYLSSSVGSPSAEIEYEADDGATKVVMEEEKETLVPVDDDSDMWME
- glycan array binding signal (z-score) [1]: -0.642
- glycan array binding signal (z-score) [2]: -0.779
- glycan array binding signal (z-score) [3]: -0.814
- glycan array binding signal (z-score) [4]: -0.671
- glycan array binding signal (z-score) [5]: 3.68
- glycan array binding signal (z-score) [6]: 0.622
- glycan array binding signal (z-score) [7]: -0.718
- glycan array binding signal (z-score) [8]: 0.177
- glycan array binding signal (z-score) [9]: -0.816
- glycan array binding signal (z-score) [10]: 4.19
- glycan array binding signal (z-score) [11]: 3.35
- glycan array binding signal (z-score) [12]: 3.06
- glycan array binding signal (z-score) [13]: -0.874
- glycan array binding signal (z-score) [14]: -0.113
- glycan array binding signal (z-score) [15]: 3.35
- glycan array binding signal (z-score) [16]: 4
- glycan array binding signal (z-score) [17]: 0.267
- glycan array binding signal (z-score) [18]: -0.014
- glycan array binding signal (z-score) [19]: -0.278
- glycan array binding signal (z-score) [20]: 0.876
- glycan array binding signal (z-score) [21]: 0.008
- glycan array binding signal (z-score) [22]: 0.221
- glycan array binding signal (z-score) [23]: 3.24
- glycan array binding signal (z-score) [24]: 0.279
- glycan array binding signal (z-score) [25]: 1.93
- glycan array binding signal (z-score) [26]: -0.725
